In PubChem BioAssay (NCI):
The panel holds about 83,000 compounds, 20% with a hit somewhere; the sample as a whole holds those more often.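 The test compound was applied at a single concentration to cells in 96-well plates for 48 hours, and percent growth was recorded.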 Unmarked numbers belong to inactive results. Activity calls are given as the source filed them. Rule for the calls: active = growth percent below 10; inactive = the rest.

Each compound was assayed on MDA-MB-468 breast (assay: NCI-60 one-dose screen, 48 h (100 = growth as untreated, 0 = no growth, -100 = all killed)). Details: 10 µM unless noted.

SMILES	growth
COC(=O)/C(=C\c1c(C)[nH]c2ccccc12)S(=O)(=O)c1ccccc1	23.4%
CCCCCCCCCOc1c(OC)cc(C2CC(=O)Nc3c2c(C)nn3-c2nc3ccccc3[nH]2)cc1OC (stereo not given)	-55.6% (active)
C[n+]1ccccc1C[n+]1ccccc1	117%
O=C(CN1C(=O)/C(=C/c2ccco2)SC1=S)NCCc1c[nH]c2ccc(F)cc12	105%
Cc1cc2cn3c4ccc(O)cc4[nH]c(=O)c3c2cc1C	-28.2% (active)
COc1ccc(OC)c(/C=C/c2nc(=S)n(-c3ccc(Cl)cc3)[nH]2)c1	38.8%
O=C(CCC(=O)N/N=C/c1ccccc1O)N/N=C/c1ccccc1O	62.8%
C#CC(=O)/C=C/CCCCCCC#CC(=O)CCC(=O)C#CCCCCCC/C=C/C(=O)C#C	-10% (active)
COc1ccc(SC2c3ccc(O)cc3Oc3nc(N)c(C#N)c(N)c32)cc1 (stereo not given)	89.6%
COc1ccc(NC(=O)CSc2nc3ccccc3c(=O)n2-c2ccccc2C(F)(F)F)c(OC)c1OC	93.2%
COc1ccc(/C=C/C(C)=N/OCC(=O)O)cc1	95.6%
O=[N+]([O-])c1ccc(Sc2ncccn2)c([N+](=O)[O-])c1	5.95% (active)
COc1ccc(C(=O)/C=C/c2ccc(C)cc2)cc1S(N)(=O)=O	60.4%
Nc1c(C(=O)Nc2c(Cl)cccc2Cl)sc2nc3c(cc12)CCCCC3	32.1%
O=C(O/C(=C/c1ccccc1)C(F)(F)F)c1ccccc1	109%
COc1ccc(/C=C2\CCCC3=C2NC(N)=NC3c2ccc(OC)c(OC)c2)cc1OC (stereo not given)	-16.3% (active)
COc1ccc(-n2nc3c(c2-c2ccc(OC)c(OC)c2)-c2oncc2CC3)cc1	90.1%
COc1cc(CNS(=O)(=O)c2ccc(C)cc2)ccc1OCc1cn(-c2ccc(Br)cc2)nn1	95.5%
CCOC(=O)c1c(C)nc2c(c1N)/C(=C/c1cc(OC)c(OC)c(OC)c1)C(=O)N2c1ccc(OC)cc1	56%
O=c1[nH]nc(-c2ccccc2)c2sc(NC(=S)Nc3ccc(Cl)cc3)nc12	95.6%

SMILES	growth
COc1cccc(-c2nc3sccn3c2-c2ccnc(NCCNS(=O)(=O)c3cccc(Cl)c3)c2)c1	42.4%
CO[C@H]1CC(c2ccc[nH]2)=N[C@]12O[C@@H](C)C[C@@H]1CCCCCCCc3ccc([nH]3)[C@H]12	1.37% (active)
Nc1ncc(-c2ccc(C(F)(F)F)cc2)c(NC2CCCCCC2)n1	-3.25% (active)
OCc1cc(CN2CCCCC2)c(O)c2ncccc12	76.7%
COc1cc(/C=C/c2cc(/C=C/c3ccc(O)c(OC)c3)n(C(N)=O)n2)ccc1O	-14.3% (active)
COc1ccc(C2c3ccc4ccccc4c3Oc3nc(C)[nH]c(=O)c32)cc1 (stereo not given)	111%
O=C(O)c1cn(C2CC2)c2cc(N3CCN(C(=O)N/N=C/c4ccccc4)CC3)c(F)cc2c1=O	83.7%
COc1ccc(-c2nc(Nc3cc(C)[nH]n3)c3ccccc3n2)cc1	47.3%
Nc1nc(Nc2cccc(F)c2)nc2ccccc12	8.81% (active)
COc1ccc(/C=N/NC(=O)CN2CCN(c3cc4c(cc3F)c(=O)c(C(=O)O)cn4C3CC3)CC2)cc1O	101%
O=S(=O)(Oc1ccc(-c2ccc3sccc3c2)cc1)c1ccc(F)cc1	86.9%
Cc1cnc(SCc2ccc(Cl)cc2)[nH]c1=S	110%
COc1cc(/C=C/C(=O)/C=C/c2ccc(-n3ccnc3C)cc2)ccc1O	24.4%
COc1cc(C2CC(c3ccc(C)cc3)=NN2C=O)ccc1Oc1ccnc2cc(Cl)ccc12 (stereo not given)	58.4%
COc1ccc(C(c2cc(OC)c(OC)c(OC)c2)N2CCN(Cc3ccccc3)CC2)cc1 (stereo not given)	53%
COc1ccc2cc(C(C)C(=O)Nc3ccc(-c4n[nH]c(=S)n4C4CCCCC4)cc3)ccc2c1 (stereo not given)	111%
COc1cccc(-c2nc3sccn3c2-c2ccnc(NCCNC(=O)Nc3cccc(C(F)(F)F)c3)n2)c1	39.6%
C=C(C)[C@@H]1CC[C@]2(COS(C)(=O)=O)CC[C@]3(C)[C@H](CC[C@@H]4[C@@]5(C)CCCNC(C)(C)[C@@H]5CC[C@]43C)[C@@H]12	49.9%
CC(C)(C)CC(C)(C)Cc1ccc(OCCOCC[N+](C)(C)Cc2ccccc2)cc1	-35.3% (active)
O=C(Nc1ccc([N+](=O)[O-])cc1)c1cc2ccccc2cc1O	-8.75% (active)
